This passage reports Potency and activity (max response) results from PubChem BioAssay (NCATS).

A short description of assay [1]: Viability qHTS for spleen associated tyrosine kinase inhibitor (SYKi) naive MV4-11 cells (AID 1963823). Further: nearly all actives have a fitted effect of over 40% in size. The procedure, abridged: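 CellTiter-Glo luminescence, 10 min room-temperature incubation, gave viability. Cells: naive MV4-11 (500/well), treated 72 hr at 37 C, 5% CO2.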
A short description of assay [2]: Viability qHTS for spleen associated tyrosine kinase inhibitor (SYKi) drug resistant MV4-11 cells (AID 1963824). Further: nearly all actives have a fitted effect of over 35% in size. The procedure, abridged:
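SYK inhibitor-resistant MV4-11 AML cells, 500 per well, added to predispensed compounds and incubated 72 hr at 37 C, 5% CO2. Viability measured by CellTiter-Glo luminescence after 10 min at room temperature.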
A general note: qHTS replaces the single test concentration by a dilution series.

The nature of assay [3]: Cellular viability qHTS for adrenocortical cancer (ACC) cell line SW-13 (AID 1963989). Further: nearly all actives have a fitted effect of over 65% in size.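 On activity (max response): cells grown in serum-free medium with ITS supplement; on the % scale 0 is the no-effect control and ±100 the full control effect.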 Particulars: SW-13 ACC cells viability, CellTiter-Glo, 48 h; activity (max response): stronger effect = lower value. The gist of the method:
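Viability was read as CellTiter-Glo luminescence after 48 h compound treatment (up to 46 uM final) of SW-13 cells grown serum-free; titration curves were fit with a four-parameter logistic model to give IC50 and efficacy.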

Records with an inconclusive call do not appear. A number with no mark means an inactive call. Calls of active or inactive are those of the source. The call rests on the fitted dose curve; in most records, active means well fitted curve in the direction sought with a large enough effect; inconclusive means small, poorly fitted or top-dose-only effect, or another doubt; inactive means no such curve, though single readings can be large; an effect the other way counts as inactive or inconclusive.
Potency means the concentration at half of the fitted maximal effect.

As for `OCCCc1ccccc1`, the Potency entry in assay [1] and in assay [2] was “inactive” throughout. For the same compound, the activity (max response) in assay [3] was 4.32%.

`Cn1cncc1C(N)(c1ccc(Cl)cc1)c1ccc2c(c1)c(-c1cccc(Cl)c1)cc(=O)n2C` (stereo not given): the Potency was 1.05 µM (active) in assay [1], 1.86 µM (active) in assay [2] and 6.31 µM (active) in assay [3].

Consider `Cc1cccc(C)c1NC(=O)CN1CCN(CCCC(c2ccc(F)cc2)c2ccc(F)cc2)CC1`, for which the values for the Potency in assay [1] and in assay [2] were 10.6 µM (active) and 8.41 µM (active), respectively. Besides, in assay [3], the activity (max response) was -13.9%.

For `Cc1cc(OCCOCC[N+](C)(C)Cc2ccccc2)ccc1C(C)(C)CC(C)(C)C`, the figures for the Potency in assay [1], in assay [2] and in assay [3] were 3.35 µM (active), 2.66 µM (active) and 5.8 µM (active), respectively.

As to `C=C1CCC2[C@](C)(CO)C(O)CC[C@]2(C)C1C/C=C1/C(=O)OCC1O` (stereo not given in full), the values for the Potency in assay [1], in assay [2] and in assay [3] were 3.32 µM (active), 2.63 µM (active) and 25.1 µM (active), respectively.

Turning to `Cc1[nH]c2ccccc2c1CCNCc1ccc(/C=C/C(=O)NO)cc1`, the Potency is 0.0295 µM (active) in assay [1], 0.0263 µM (active) in assay [2] and 0.251 µM (active) in assay [3].

`C[C@]1(Cn2ccnn2)[C@H](C(=O)O)N2C(=O)C[C@H]2S1(=O)=O`: the Potency entry in assay [1] and in assay [2] was “inactive” in each case. Besides, the activity (max response) in assay [3] is 2.68%.

As to `O=C(O)c1ccc(OCCCOc2ccc(C(=O)O)cc2)cc1`, the Potency entry in assay [1] and in assay [2] was “inactive” each time. In assay [3], the activity (max response) is 5.44%.

As to `Oc1cccc(-c2c3nc(c(-c4cccc(O)c4)c4ccc([nH]4)c(-c4cccc(O)c4)c4nc(c(-c5cccc(O)c5)c5ccc2[nH]5)CC4)C=C3)c1`, the Potency in assay [1] is 16.8 µM (active); in assay [2], 18.8 µM (active); in assay [3], 6.51 µM (active).

With `CCCCCCC[N+](CC)(CC)CCCCc1ccc(Cl)cc1`, the Potency in assay [1] was 1.68 µM (active); in assay [2], 2.11 µM (active); in assay [3], 5.8 µM (active).
